# Assay results reported in PubChem BioAssay (NCATS).
# “And” between values parts separate entries of the source, which are not always exact repeats. Identical values can stand only once. Records with an inconclusive call do not appear. A call without a number means that no potency is given here. The source made the active and inactive calls. The call rests on the fitted dose curve; in most records, active means well fitted curve in the direction sought with a large enough effect; inconclusive means small, poorly fitted or top-dose-only effect, or another doubt; inactive means no such curve, though single readings can be large; an effect the other way counts as inactive or inconclusive.
# Tests used:
# [1] = Cell Viability - LYMP2-010 (AID 981); further: nearly all actives have a fitted effect of over 55% in size; further: potency means the concentration at half of the fitted maximal effect
# Procedure, shortened: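 This 24 hr viability screen uses LYMP2-010 lymphoblastoid cells, quantifies ATP via luciferase luminescence, and derives AC50 from Hill fits of qHTS concentration-response data.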
# [2] = Cell Viability - LYMP2-012 (AID 982);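 further: cellular ATP by luciferase luminescence where a drop means cytotoxicity; cells exposed to compound for one day before reading; nearly all actives have a fitted effect of over 55% in size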; further: potency means the concentration at half of the fitted maximal effect
# [3] = Cell Viability - LYMP2-014 (AID 983);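 further: cells exposed to compound for 24 h at 37 °C; nearly all actives have a fitted effect of over 50% in size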; further: potency means the concentration at half of the fitted maximal effect
# Procedure, shortened: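 Quantitative HTS in lymphoblastoid cells: 24 hr compound exposure, then CellTiter-Glo ATP luminescence. Positive control was tetraoctylammonium bromide, 6.4pM to 92 uM.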
# [4] = Cell Viability - LYMP2-016 (AID 984); further: nearly all actives have a fitted effect of over 55% in size; further: potency means the concentration at half of the fitted maximal effect
# Procedure, shortened: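 qHTS, 1536-well: 2500 LYMP2-016 cells/well, 5 hr 37 C, compound added, 24 hr 37 C, CellTiter-Glo 30 min RT, luminescence. Tetraoctylammonium bromide positive control. AC50 via Hill fit.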
# [5] = Cell Viability - LYMP2-018 (AID 985); further: nearly all actives have a fitted effect of over 50% in size; further: potency means the concentration at half of the fitted maximal effect
# Procedure, shortened: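 In this qHTS viability assay, cells are treated for 24 hr and cellular ATP is quantified by luciferase-based luminescence, with tetraoctylammonium bromide as positive control.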
# [6] = Cell Viability - LYMP2-020 (AID 986);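 further: cells exposed to compound for 24 h at 37 °C; nearly all actives have a fitted effect of over 55% in size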; further: potency means the concentration at half of the fitted maximal effect
# Procedure, shortened: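 Cells at 2500 per well receive a 24 hr compound exposure at 37 C. Viability is measured as ATP-dependent luciferase luminescence, with AC50 modeled from qHTS concentration-response curves.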
# [7] = Cell Viability - LYMP2-022 (AID 987); further: nearly all actives have a fitted effect of over 55% in size; further: potency means the concentration at half of the fitted maximal effect
# Procedure, shortened: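 In this qHTS cytotoxicity screen, compound titrations were incubated 24 hr at 37 C with human lymphoblastoid cells in complete medium. Luciferase-based ATP luminescence provided the viability signal.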
# [8] = Cell Viability - LYMP2-024 (AID 988); further: nearly all actives have a fitted effect of over 60% in size; further: potency means the concentration at half of the fitted maximal effect
# Procedure, shortened: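 Cells at 2500 per well received compound for 24 hr after a 5 hr settling period. Viability was scored by CellTiter-Glo luminescence, with AC50 from Hill fits.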
# [9] = Cell Viability - LYMP1-002 - Assay at 24 hr (AID 993); further: potency means the concentration at half of the fitted maximal effect
# Procedure, shortened: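 Viability was judged from intracellular ATP using a luciferase read-out, following a 24-hour compound incubation at 37 C of lymphoblastoid cells seeded at 2500 per well. Concentration-response data were fitted to the Hill equation for AC50.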
# [10] = biological target: Alpha-galactosidase A (Homo sapiens) (UniProt P06280); assay: Counterscreen for Glucocerebrosidase Inhibitors: qHTS Assay for Human alpha-Galactosidase at pH 4.5 (AID 992)
# Chain of Alpha-galactosidase A (Homo sapiens) (P06280 whole entry, looked up): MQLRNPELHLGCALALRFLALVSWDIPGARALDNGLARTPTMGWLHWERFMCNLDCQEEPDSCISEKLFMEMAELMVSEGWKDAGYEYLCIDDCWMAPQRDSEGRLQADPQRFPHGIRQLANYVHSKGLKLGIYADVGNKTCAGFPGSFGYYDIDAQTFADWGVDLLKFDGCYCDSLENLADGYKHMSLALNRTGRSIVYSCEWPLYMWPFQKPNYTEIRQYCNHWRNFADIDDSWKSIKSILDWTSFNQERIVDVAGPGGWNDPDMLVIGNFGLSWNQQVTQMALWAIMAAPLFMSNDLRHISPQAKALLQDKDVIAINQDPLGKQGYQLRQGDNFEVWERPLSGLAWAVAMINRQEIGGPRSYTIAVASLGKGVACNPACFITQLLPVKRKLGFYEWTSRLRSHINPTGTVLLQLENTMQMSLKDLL
# Procedure, shortened: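 Fluorogenic 4-MU alpha-D-galactoside (80 uM) hydrolysis, 2 nM enzyme, pH 4.5 citrate buffer + 0.005% Tween-20; 20 min RT; NaOH/glycine pH 10 stop; Ex365/Em440. Compounds titrated 0.7 nM–77 uM; Hill-equation AC50.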
# [11] = biological target: alpha-glucosidase (Oryza sativa, rice) (UniProt Q653V4); assay: Counterscreen for Glucocerebrosidase Inhibitors: qHTS Assay for Rice alpha-Glucosidase at pH 5.0 (AID 997)
# Procedure, shortened: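 Endpoint fluorogenic assay at pH 5.0: compounds (0.7 nM to 77 uM) titrated against 4 nM rice enzyme and 400 uM 4-MU-alpha-glucoside for 20 min at room temperature; NaOH/glycine stop, read ex 365/em 440 nm, Hill-fitted AC50.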
# [12] = biological target: Alpha-galactosidase (Coffea arabica) (UniProt Q42656); assay: Counterscreen for Glucocerebrosidase Inhibitors: qHTS Assay for Coffee Bean alpha-Galactosidase at pH 5.9 (AID 998)
# Chain of Alpha-galactosidase (Coffea arabica) (Q42656 whole entry, looked up): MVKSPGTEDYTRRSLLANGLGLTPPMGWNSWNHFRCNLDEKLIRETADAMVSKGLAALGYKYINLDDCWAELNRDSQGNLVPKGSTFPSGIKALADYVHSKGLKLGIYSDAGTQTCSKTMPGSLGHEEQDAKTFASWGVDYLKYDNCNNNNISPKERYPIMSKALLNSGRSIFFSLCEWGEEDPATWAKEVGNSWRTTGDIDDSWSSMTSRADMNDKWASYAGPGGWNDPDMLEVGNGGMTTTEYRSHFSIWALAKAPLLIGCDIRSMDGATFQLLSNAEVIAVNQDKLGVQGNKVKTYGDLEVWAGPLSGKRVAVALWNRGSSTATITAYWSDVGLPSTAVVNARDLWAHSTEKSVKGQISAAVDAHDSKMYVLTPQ
# Procedure, shortened: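 Enzyme 2 nM + cpd (0.7 nM–77 uM titration) + 4-MU-alpha-Gal 80 uM, pH 5.9 citrate/Tween-20, RT 20 min, NaOH/glycine stop pH 10, fluor 365/440. Normalized to no-enzyme and full-activity controls; Hill-fit AC50.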
SMILES,Potency [1],Potency [2],Potency [3],Potency [4],Potency [5],Potency [6],Potency [7],Potency [8],Potency [9],outcome [10],outcome [11],outcome [12]
COC1=CC(=O)O[C@@H](/C=C/c2ccccc2)C1,inactive,inactive,inactive,inactive,inactive,inactive,inactive,inactive,inactive,–,–,–
CC(C)Nc1ccc(Nc2ccccc2)cc1,25.1 µM (active),25.1 µM (active),39.8 µM (active),31.6 µM (active),20 µM (active),25.1 µM (active),15.8 µM (active),12.6 µM (active),31.6 µM (active),–,–,–
C[C@@H]1[C@@H]2Cc3ccc(O)cc3[C@@]1(C)CCN2CC1CC1,–,–,–,–,–,–,–,–,–,inactive,inactive,inactive
ClCC1CO1 (configuration not stated),inactive,inactive,–,inactive,–,inactive,–,–,inactive,–,–,–
C[C@]12CCC(=O)C[C@@H]1CC[C@@H]1[C@@H]2CC[C@]2(C)[C@@H](O)CC[C@@H]12,inactive,inactive,inactive,inactive,inactive,inactive,inactive,inactive,inactive,–,–,–
CCCCCCCCOC(=O)c1ccccc1C(=O)OCCCCCCCC,inactive,inactive,inactive,inactive,inactive,inactive,inactive,inactive,inactive,–,–,–
CC(C)(C)c1cc(O)ccc1O,50.1 µM (active),50.1 µM (active),–,–,50.1 µM (active),50.1 µM (active),50.1 µM (active) and 39.8 µM (active),31.6 µM (active),inactive,–,–,–
[O]=[Cd],inactive,inactive,inactive,inactive,inactive,inactive,inactive,inactive,inactive,–,–,–
N#CCCN,–,–,–,–,–,–,–,–,–,inactive,inactive,inactive
O=C1C2CC=CCC2C(=O)N1SC(Cl)(Cl)Cl (configuration not stated),2.51 µM (active) and 3.16 µM (active),2.51 µM (active) and 5.01 µM (active),5.01 µM (active) and 6.31 µM (active),5.01 µM (active) and 7.94 µM (active),3.98 µM (active) and 7.94 µM (active),3.16 µM (active) and 5.01 µM (active),2 µM (active) and 3.98 µM (active),1.58 µM (active) and 3.16 µM (active),7.94 µM (active),–,–,–
